# Compound activity from PubChem.
# sEH inh: inhibitors of human soluble epoxide hydrolase. recombinant human sEH enzymatic activity assay. inhibition, % at 2 µM. hit rate 0.34% among 91,000; in the data active means inhibition above about 80%
# sEH activator: soluble epoxide hydrolase (human) activation; P34913; activation, % at 2 µM; purified human sEH enzymatic activity, activator screen; AID 717; hit rate 0.04% among 91,000; in the data active means activation above about 37%
# CYP2C19 inhib: blocks human cytochrome P450 2C19; inhibition, % at 5 µM; CYP2C19 Supersomes, luciferin-H EGE luminescence, 30 min; hit rate 21% among 96,000; P33261; AID 778;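 active means CYP2C19 inhibition above a set limit at 5 µM in the primary screen, cut at about 50% in these data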;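 further: plate controls were negative control wells for no effect and 2.5 mM tranylcypromine positive control for full effect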
# CYP2C9 act: activators of human CYP2C9; P11712; recombinant CYP2C9, luciferin-H conversion, luminescence; hits give high values; factor 1 = untreated enzyme, 0 = blocked; activation factor at 5 µM; hit rate 1.4% among 96,000;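 active means activation factor of 2 or more for CYP2C9 at a 5 µM dose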;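 further: 0 = sulfaphenazole-blocked wells and 1 = vehicle-only wells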
# Target sequence (P11712 whole entry, looked up): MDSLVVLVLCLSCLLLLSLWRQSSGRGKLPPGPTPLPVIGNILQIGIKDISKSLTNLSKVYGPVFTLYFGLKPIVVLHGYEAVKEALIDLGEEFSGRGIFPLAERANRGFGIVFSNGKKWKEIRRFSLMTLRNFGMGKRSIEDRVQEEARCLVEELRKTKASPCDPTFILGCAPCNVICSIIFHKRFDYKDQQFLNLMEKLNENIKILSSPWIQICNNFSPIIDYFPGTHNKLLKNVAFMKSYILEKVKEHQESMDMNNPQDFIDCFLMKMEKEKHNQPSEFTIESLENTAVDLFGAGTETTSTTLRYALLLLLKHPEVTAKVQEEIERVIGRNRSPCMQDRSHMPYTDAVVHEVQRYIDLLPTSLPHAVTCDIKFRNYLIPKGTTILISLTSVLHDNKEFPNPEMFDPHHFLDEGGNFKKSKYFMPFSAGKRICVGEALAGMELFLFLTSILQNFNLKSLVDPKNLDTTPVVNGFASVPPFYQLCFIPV
# CYP2C19 act: activators of human cytochrome P450 2C19. 96,000 tested, under 10 active. recombinant CYP2C19, luciferin-H EGE luminescence; hits give high values; 0 = fully inhibited enzyme, 1 = untreated enzyme. AID 1025. P33261. activation factor at 5 µM;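 active means activation factor of at least 2 at 5 µM in the primary screen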;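 further: 0 = wells with 2.5 mM tranylcypromine and 1 = vehicle-only wells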
# CYP2C9 inhib: human CYP2C9 inhibition; inhibition, % at 5 µM; AID 777; hit rate 20% among 96,000; P11712; CYP2C9 Supersomes, luciferin-H conversion, luminescence;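 active means blocking of liver enzyme CYP2C9 beyond about 50% at 5 µM, limit read from the data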
# Numbers without * were called inactive; . = no result given. Shown are actives, neighbours in structure and some others; about 27% of the full set was active somewhere.
SMILES,sEH inh,sEH activator,CYP2C19 inhib,CYP2C9 act,CYP2C19 act,CYP2C9 inhib
Cc1nn(C)c(C)c1NC(=O)CN1CCC(O)(c2ccc3c(c2)OCO3)CC1,0,0,-7,1.1,1.1,-7
COC(=O)CCN1CCC(C(N)=O)CC1,-17,16,10,0.5,0.9,48
CC1CC1C(=O)OCC(=O)NCc1ccc(Cl)cc1 (stereo not drawn),-2,3,97*,0.5,0,53*
Cc1ccc(C)c(NS(=O)(=O)c2cc(C(=O)N3CCc4ccccc4C3)ccc2Cl)c1,35,-34,36,0.4,0.6,59*
O=C(c1cn(-c2ccccc2)nc1-c1ccncc1)N1CCCCC1,-2,0,52*,0.5,0.5,48
CCn1c(SCC(=O)NCc2ccc3c(c2)OCO3)nnc1-c1cccs1,10,-8,4,0.2,1,77*
CCOC(=O)c1sc(NC(=O)c2cccnc2)c(C#N)c1C,-25,23,-4,0.1,1,94*
CCN(CC(=O)N1CCc2ccccc2C1)S(=O)(=O)c1ccc2ccccc2c1,5,-6,39,2.4*,0.6,-143
CCOC(=O)C1=C(C)OC(N)=C(C#N)C1c1c(C)nn(-c2ccc(C)cc2)c1Cl (stereo not drawn),2,-1,100*,0,0,97*
COc1cccc(Cn2cnc3c(NS(=O)(=O)c4cc(Cl)ccc4Cl)c(C)c(C)cc32)c1,9,-7,14,0.5,0.9,53*
O=C(OC1CSc2nc3ccccc3n2C1)c1ccco1 (stereo not drawn),.,.,13,0.9,0.9,8
C=CCn1c(SCC(=O)c2ccc(CNC(C)=O)o2)nc2scc(C3CC3)c2c1=O,-15,15,57*,0.3,0.4,73*
O=C(CSc1ccc(Cl)cc1)N1CCN(c2ccc([N+](=O)[O-])cc2Cl)CC1,10,-8,11,0.6,0.9,37
O=C(CSc1nnc(-c2ccc(Cl)cc2)n1Cc1ccco1)c1cccs1,-3,2,7,0.5,0.9,55*
Nc1c(-c2ccccc2)cnn1-c1cccc([N+](=O)[O-])c1,-10,14,18,0.9,0.8,9
Cc1ccc(C(=O)OCC(=O)Nc2sccc2C(N)=O)cc1NC(=O)c1ccco1,-13,10,19,0.1,0.8,94*
Brc1ccc(-c2cnc(-c3cccs3)o2)cc1,-25,24,31,0.4,0.7,59*
Cc1cccc(N2CN=c3s/c(=C\c4ccncc4)c(=O)n3C2)c1,16,-13,59*,0.7,0.4,31
c1cc(Nc2ncnc3sccc23)cc(-c2nnc3n2CCCCC3)c1,-3,3,-5,1.1,1.1,-5
CC1Cc2ccccc2N1C(=O)COC(=O)c1ccc(S(=O)(=O)N(C)C)cc1 (stereo not drawn),-7,7,2,1.2,1,-15
O=C(COc1cccc(C(F)(F)F)c1)Nc1ccc(S(=O)(=O)N2CCCC2)cc1,51,-52,-13,1,1.1,-4
Cc1cccc(Nc2nc(-c3ccccn3)cs2)n1,2,1,58*,0.5,0.4,52*
CCOC(=O)C1=C(NC(=S)NC(=O)c2ccccc2)c2ccccc2CC1C(C)C (stereo not drawn),-3,5,41,0.2,0.6,77*
c1csc(C2C3=C(Nc4ncnn42)c2ccccc2OC3)c1 (stereo not drawn),-8,6,29,0.6,0.7,37
COc1cccc(OC)c1C(=O)Nc1ccc2c(c1)OCCO2,5,-4,12,1,0.9,-2
SMILES,sEH inh,sEH activator,CYP2C19 inhib,CYP2C9 act,CYP2C19 act,CYP2C9 inhib
O=C(Cn1nc(C(F)(F)F)c2c1CCC2)NCc1ccc(Cl)cc1,-4,9,.,.,.,.
Cc1[nH]c2ccccc2c(=O)c1CN(C)Cc1ccccc1,11,-10,0,0.9,1,12
Cc1ccc(-c2csc(NC(=O)CSc3nc(C)cc(=O)[nH]3)n2)cc1,-17,13,27,0.2,0.7,82*
COc1ccc(OC)c(NC(=O)Cc2coc3ccc(C)cc23)c1,-1,1,53*,0.6,0.5,44
CC1CN(c2nnnn2-c2ccccc2)CC(C)O1 (stereo not drawn),.,.,74*,1,0.3,-2
Cc1ccc(C(=O)/C=C/c2ccc3c(c2)OCO3)o1,-7,8,54*,0.7,0.5,34
CCn1c(=O)c(NC(=O)c2ccccc2)c2n(c1=S)CCCCC2,10,-10,32,0.5,0.7,54*
O=C(Nc1cccc(Cl)c1Cl)c1ccc(-c2ccccc2)cc1,-6,7,6,1.4,0.9,-36
COc1cc(NS(=O)(=O)c2ccc(OC)c(C)c2C)c(OC)cc1Cl,-3,2,99*,0,0,99*
CCOc1ccccc1OCCOc1ccccc1OC(C)C,-14,12,56*,0.9,0.4,11
CCc1ccc(-c2nc(CN3CCCC(C(=O)NCCc4ccc(OC)c(OC)c4)C3)c(C)o2)cc1 (stereo not drawn),12,-11,18,0.5,0.8,54*
CCOC(=O)C1=C(C)NC(SC(C)=O)=NC1c1ccc(OC(C)=O)c(OC)c1 (stereo not drawn),-9,10,90*,0.4,0.1,62*
COc1cccc(N2CC(O)=C(c3ccccc3)C2=N)c1,4,-3,12,1.1,0.9,-6
COc1cccc(OCCn2ccnc2)c1,6,-3,.,.,.,.
COC(=O)c1ccccc1NC(=O)c1ccc(-c2ccccc2F)o1,1,-3,-7,1.1,1.1,-9
COCCNC(=O)c1onc(CSc2cc(C)ccc2C)c1C(=O)O,2,0,8,0.7,0.9,30
COC(=O)c1c(NC(=O)Cc2cccs2)sc2c1CCCC2,1,0,22,0.7,0.8,35
O=C(CN(Cc1cccs1)C(=O)CNS(=O)(=O)c1ccc(Cl)cc1)NCc1ccco1,-6,8,38,0.7,0.6,28
Cc1nc(Nc2nc(=O)c3ccccc3n2C)nc2c(C)cccc12,-2,5,.,.,.,.
COC(=O)C1=C(O)/C(=C\c2ccc(CNC(=O)C(=O)Nc3ccc(C)c(C)c3)o2)N=C1C,-7,7,50*,0.2,0.5,80*
O=C(CC1NCCNC1=O)OCc1ccccc1 (stereo not drawn),1,-3,-9,1.1,1.1,-13
O=C(OCc1nc2ccccc2s1)c1cccc(S(=O)(=O)N2CCOCC2)c1,-9,9,60*,0.4,0.4,65*
COc1ccc(-n2c(C)cc(C(=O)CSc3nnc(-c4ccoc4C)n3C)c2C)cc1,0,0,57*,0.5,0.4,54*
CS(=O)(=O)Nc1ccc(S(=O)(=O)N2CCOCC2)cc1,11,-12,3,1,1,4
CN1C(=O)/C(=C/c2ccccc2OCc2cccc(F)c2)NC1=S,-6,5,-2,0.3,1,65*
